# The list is not random: actives were taken first. Their share in the collection is about 3.2%.
# Sm TGR block – blocks Schistosoma mansoni thioredoxin glutathione reductase. Q962Y6. purified TGR, DTNB reduction, TNB absorbance 405 nm. Potency, µM (doses to about 114 µM), actives largely listed as inhibitors. 3% of 360,000 active. AID 485364; further: nearly all actives have a fitted effect of over 60% in size
#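 First, TGR (20 nM dispensed) and NADPH were mixed with compound. Second, a 15 min room-temperature incubation followed. Third, further NADPH and then DTNB were added to start the reaction. Finally, TNB absorbance was monitored kinetically.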
# TbPYK inhibitor – T. brucei pyruvate kinase inhibition; Q57TT1; 0.12% of 410,000 active; Potency, µM (highest dose often 76.8 µM), hits mostly inhibitors; AID 624173; TbPYK enzyme, Kinase-Glo Plus ATP luminescence, 45 min; further: nearly all actives have a fitted effect of over 50% in size
#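 Luminescence from Kinase-Glo Plus, added after a 45-minute room-temperature reaction, served as the end-point read-out. The enzyme and substrate were preincubated with compound before ADP (130 uM final) initiated turnover. Concentration-effect curves came from normalized qHTS data.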
# AMA1-RON2 inh – inhibitors of Plasmodium falciparum AMA1-RON2 interaction. AlphaScreen AMA1-biotinylated RON2 peptide binding. Potency, µM (doses to about 58.2 µM), usual class: inhibitors. 0.2% of 360,000 active; further: nearly all actives have a fitted effect of over 45% in size
#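 AMA1 (3D7) with his tag at 25 nM final met compounds first, then biotinylated RON2 peptide at 25 nM; detection used donor plus acceptor beads, 10 µg/mL apiece, read by AlphaScreen after 30 min at room temperature.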
# RE007 growth inh – less growth of the S. pombe RE007 Vpr strain; Potency, µM (top dose mostly 92.2 µM), hits mostly inhibitors; S. pombe RE007 Vpr strain, BacTiter-Glo ATP luminescence, 24 h; 0.21% of 360,000 active; AID 651644; active means well fitted falling curve with a large enough effect; inconclusive means small, poorly fitted or top-dose-only effect; inactive means no such curve, though single readings can be large or run the other way; further: nearly all actives have a fitted effect of over 50% in size
#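 Fission yeast RE007 carrying one integrated HIV-1 vpr copy, seeded at OD 0.01 in PMG+AL medium with 23 nL pinned compound. Grown 24 h at 30 degrees; viability read by BacTiter-Glo luminescence after 5 min.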
# LmPK inh – LmPK (Leishmania mexicana) enzyme inhibition; AID 1721; Potency, µM (doses to about 57.5 µM), actives largely listed as inhibitors; Q27686; purified LmPK, Kinase-Glo ATP luminescence, 1 h; 0.37% of 290,000 active
# Target sequence (Q27686 whole entry, looked up): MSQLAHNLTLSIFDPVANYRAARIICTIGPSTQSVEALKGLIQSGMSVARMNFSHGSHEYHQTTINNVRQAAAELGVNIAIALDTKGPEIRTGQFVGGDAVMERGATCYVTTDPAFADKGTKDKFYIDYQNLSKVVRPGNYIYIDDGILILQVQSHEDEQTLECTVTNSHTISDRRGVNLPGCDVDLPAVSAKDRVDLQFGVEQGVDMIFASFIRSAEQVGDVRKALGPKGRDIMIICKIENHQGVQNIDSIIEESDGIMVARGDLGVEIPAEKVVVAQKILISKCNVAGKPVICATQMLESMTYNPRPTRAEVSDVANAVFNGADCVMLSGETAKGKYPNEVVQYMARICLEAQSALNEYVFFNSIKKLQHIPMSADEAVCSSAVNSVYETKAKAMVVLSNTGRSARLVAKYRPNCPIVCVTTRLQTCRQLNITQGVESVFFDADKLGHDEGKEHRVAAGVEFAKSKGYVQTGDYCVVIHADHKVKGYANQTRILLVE
#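 Kinase-Glo luminescence read after 1 h RT reaction of 0.1 nM LmPK with 0.5 mM PEP and 0.1 mM ADP. Activity scaled between uninhibited and enzyme-free controls.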
# Hits are given with their value; n = inactive; u = inconclusive; x = no result shown; ! = not confirmed by another sample; [ ] = remark or other dose. Unless noted, the call rests on the fitted dose curve; in most records, active means well fitted curve in the direction sought with a large enough effect; inconclusive means small, poorly fitted or top-dose-only effect, or another doubt; inactive means no such curve, though single readings can be large; an effect the other way counts as inactive or inconclusive.
SMILES,Sm TGR block,TbPYK inhibitor,AMA1-RON2 inh,RE007 growth inh,LmPK inh
O=[N+]([O-])c1ccc(Sc2cccc[n+]2[O-])c2nonc12,0.28µM,18µM,n,10µM,u
CC(=O)c1cccc(NC(=O)C2CCCN(c3nnc(-n4cccc4)s3)C2)c1 (stereo not drawn),n,n,x,x,x
CC(=O)N1CCC2(CCCN(C(c3ccccc3)c3ccccc3)C2)CC1,x,n,x,x,x
CN(C)CCN(C(=O)c1ccco1)c1nc2c(F)cc(F)cc2s1,n,n,x,x,x
CCCOc1ccc(C2=NC(c3ccc(F)cc3)=Nc3ccc(OC)cc3N2)cc1,n,n,x,x,x
NS(=O)(=O)c1ccc(CCNC(=O)c2cc(-c3ccco3)nc3ccccc23)cc1,8.9µM,u,n,n,x
CCN(CC)c1ccc(NC(=O)CSc2nnc(C)c(=O)[nH]2)cc1,n,n,x,x,x
Cc1cc(C)c(NC(=O)Cn2c(=O)n(CCC(=O)NCc3ccccc3Cl)c(=O)c3sccc32)c(C)c1,n,n,x,x,x
CCc1cccc(Nc2ncnc3onc(-c4ccc(F)cc4)c23)c1,n,n,x,x,x
CCc1ccc(C2CC(=O)Nc3c2c(=O)n(C)c2ncnn32)cc1 (stereo not drawn),n,n,x,x,x
N#CC(C#N)=NNc1ccc([N+](=O)[O-])cc1,25µM,n,n,n,n
COC(=O)C1=C(C)N(Cc2ccco2)C(=O)N[C@H]1c1ccccc1,20µM,x,x,x,n
CC(=O)Nc1ccc(CN2CCC(N3CCC(C(=O)NC4CC4)CC3)CC2)cc1,x,n,n,n,x
Cc1nc(SCC(=O)NCc2ccco2)nc(C)c1C,22µM,n,n,n,n
Cc1ccc(/C=C2/C(=O)c3ccc(C(=O)O)cc3C2=O)o1,5µM,u,n,n,n
COc1ccc(-c2cn3cccnc3n2)cc1NC(=O)Nc1cc(C)ccc1C,n,n,x,x,x
C=CCSc1nnc(N2C(=O)C(O)=C(C(=O)c3ccco3)C2c2ccccc2F)s1 (stereo not drawn),11µM,n,n,n,n
Cc1ccc(S(=O)(=O)Nc2nc3n(n2)C(c2ccc(Cl)cc2)CC(=O)N3)cc1 (stereo not drawn),n,n,n,n,n
Cc1cc(CN2CCC(N3CCC(C(=O)NC4CC4)CC3)CC2)cc(C)c1O,45µM,n,n,n,n
Cc1ccc(CC2C(=O)N(C)C(=O)N(C)C2=O)s1,40µM,u,n,n,n
COCCn1c(CNC(=O)c2cc([N+](=O)[O-])ccc2Cl)nc2cccnc21,n,n,x,x,x
N#CC1=C(N)Oc2c(ccc3ccccc23)C1c1cccs1 (stereo not drawn),35µM,n,n,n,n
COC(=O)c1ccccc1NC(=O)c1ncoc1-c1ccco1,n,n,x,x,x
CCOC(=O)/C(=C/c1ccc(N2CCC(c3ccccc3)=N2)cc1)C(C)=O,n,n,n,n,n
CCc1ccc(N2Cc3ccccc3C2)cc1,18µM,n,n,n,n
SMILES,Sm TGR block,TbPYK inhibitor,AMA1-RON2 inh,RE007 growth inh,LmPK inh
Cc1ccc(O)c(-c2cc3ccccc3[nH]2)c1,n,n,u,35µM,n
Cn1c(=O)c(C(=O)CCl)c(N)n(CC2CC2)c1=O,14µM,n,n,n,n
C/C(=N\NC(=S)NC(C)C)c1ccccc1,0.398µM,n,n,n,n
Cc1ccc(CNC(=O)c2c(-c3cccc(Br)c3)noc2C)o1,u,n,x,x,x
COC(=O)c1ccc(-n2c(CCC(=O)O)ccc2-c2ccc(C)cc2)cc1,28µM,n,n,n,n
CC(C)Cn1c(N)c(C(=O)CCl)c(=O)n(C)c1=O,20µM,n,n,n,n
CCOc1cccc(CC(=O)N2CCc3c([nH]c4ccccc34)C2c2ccccc2)c1OCC (stereo not drawn),n,n,x,x,x
COc1cc(/C=C2/C(C)=C(C#N)c3nc(N)c(C#N)c(C)c32)ccc1OCC(=O)O,x,n,n,n,n
Cc1oc(-c2ccc(Cl)cc2)nc1CS(=O)CC(=O)NCCc1ccccc1 (stereo not drawn),22µM,n[15.4 µM],x,x,x
c1ccc(-c2ccc(-n3ccnc3)cc2)cc1,n,n,n,28µM,n
COCCNC(=S)Nc1ccccn1,x,n,n,n,n

# Screening results (PubChem BioAssay)
